The source of these data is PubChem BioAssay AID1259312 (Keith Lab, Institute of Cancer Science, University of …, 2017).

In all, about 4,500 compounds went through this assay and about 200 (4.4%) were called active.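 The calls were made as follows: active = cell survival measured by absorbance rises more than 2.5-fold over infected cells without compound; inactive = the rest.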 For the sample, actives were picked, then their nearest neighbours and some compounds at random.

The nature of this assay: survival after telomere uncapping, modulators, primary screen, cell-based (AID 1259312).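 Also: virus expresses mutant telomerase RNA that uncaps telomeres and kills cells; compound added 2 days after infection so exposure lasts 3 days.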 The following applies: HCT116 + Ad-hTR-mut, MTT, 5 d; at 10 µM, hits give high values.
Take `O=C(c1cccs1)[C@H]1CCCC[C@H]1C(=O)O`: the fold change was 1.2 (inactive).

For the molecule `CCN(CC)CCNc1ccc(Cl)cc1[N+](=O)[O-]`, the fold change was 3.03 (active).

Consider `CC(=O)N1c2ccccc2C2(C)C(C1(C)C)C2(Cl)Cl` (configuration not stated), for which the fold change was 4.16 (active).

On to `Cc1ccc(-c2noc(COc3ccc4c(c3)OCO4)n2)cc1`, for which the fold change was 1.5 (inactive).

As for `COC(=O)c1nc2ccc(OC)cc2s1`, the fold change was -1.15 (inactive).

Turning to `CCCCOc1ccc(C2C(C#N)=C(N)Nc3oc(OC)nc32)cc1CCC` (configuration not stated), the fold change was -1.87 (inactive).

For `O=[N+]([O-])c1ccccc1NC1CCCCC1`, the fold change was 1.67 (inactive).

Turning to `CC(C)(C)c1ccc(-c2nnc(-c3ccc(Cl)cc3Cl)o2)cc1`, the fold change is -1.32 (inactive).

For the molecule `OCc1ccc(O)c2ncccc12`, the fold change is -7.69 (inactive).

Regarding `COC(=O)c1cc2cc(Br)ccc2o1`, the fold change was -2.17 (inactive).

`Nc1nonc1-c1ccccc1`: the fold change was -1.8 (inactive).

Consider `CCS(=O)(=O)c1ccsc1S(=O)(=O)CC`, for which the fold change is -1.28 (inactive).

In the case of `CC(=O)NS(=O)(=O)c1ccc(N)cc1`, the fold change was -1.73 (inactive).

In the case of `Cn1nc(C(F)(F)F)cc1C(=O)O`, the fold change is -1.06 (inactive).

Turning to `O=C(O)C1=C/C(=C(/c2ccccc2)c2cc(C(=O)O)c(O)c3ccccc23)c2ccccc2C1=O`, the fold change is 1.42 (inactive).

With `Cc1cc(C)c2c(c1)-c1c(ssc1=S)C(C)(C)N2C(=O)c1ccccc1`, the fold change was -2.03 (inactive).

As for `N=C(N)SCc1ccc(Cl)cc1Cl`, the fold change is -1.36 (inactive).

Take `O=C(CN1CCOCC1)Nc1nccs1`: the fold change was 3.2 (active).

On to `O=C1c2ccc([N+](=O)[O-])cc2C(=O)N1Cc1nc2ccccc2c(=O)o1`, for which the fold change was -5.24 (inactive).

As to `C=CCn1c(-c2ccc(Cl)cc2Cl)n[nH]c1=S`, the fold change is 1.34 (inactive).

`O=c1[nH]cnc2sc3c(c12)CCCC3`: the fold change is 1.23 (inactive).

Take `O=S(=O)(NCC1CCCO1)c1ccccc1` (configuration not stated): the fold change was -1.72 (inactive).

For the molecule `O=C1CSc2ccc(NC(=O)C3CCCC3)cc2N1`, the fold change was 1.29 (inactive).

As for `O=S(=O)(c1ccc(Br)cc1)N1CCCCCC1`, the fold change is 1.7 (inactive).

Regarding `COc1ccc(N=Nc2c(N)n[nH]c2N)cc1`, the fold change entry is “active”.

Regarding `O=c1[nH]c(O)c(C=Nc2cc(Cl)ccc2O)c(=O)[nH]1`, the fold change result is “inactive”.

Turning to `COc1cc2c(cc1OC)CC1(C2)c2ccccc2CN1C`, the fold change is -1.34 (inactive).

As to `Cc1cc(C)n(-c2nc(N3CCOCC3)nc(N3CCOCC3)n2)n1`, the fold change was 1.04 (inactive).

With `O=C(O)CCCn1c(=O)n(CCCC(=O)O)c2ccccc21`, the fold change was 3.81 (active).

As to `c1ccc(-n2nnnc2SCSc2nnnn2-c2ccccc2)cc1`, the fold change is 3.7 (active).

Take `CCOC(=O)C1CCN(C(C)=O)CC1`: the fold change was 3.8 (active).

With `CC(=O)C(C(C)=O)=C1OC(=O)c2ccccc21`, the fold change is 1.3 (inactive).

`C=CCN1C(=O)/C(=C2\SC(=S)N(CCC)C2=O)c2ccccc21`: the fold change was -1.1 (inactive).

For the molecule `CC[C@H](/C=C/[C@@H](C)[C@H]1CC[C@H]2[C@@H]3CC=C4C[C@@H](O)CC[C@]4(C)[C@H]3CC[C@]12C)C(C)C`, the fold change was -1.34 (inactive).

Take `N#Cc1c(N)nc2c(c1-c1cccc(Br)c1)CCCC2`: the fold change is 2.68 (active).

Consider `CC(C)CCCC(C)C1CCC2C3CC=C4CC(O)CCC4(C)C3CCC12C` (configuration not stated), for which the fold change is 1.54 (inactive).

As for `c1ccc2nc3c(nc2c1)[nH]c1ccccc13`, the fold change is -1.56 (inactive).

`COc1cc2c(Cc3c4c5c(cc(OC)c(OC)c5c5c(OC)c(OC)ccc35)CCN4C)c3c4c(cc(OC)c(OC)c4c2cc1OC)CCN3C`: the fold change was -1.39 (inactive).

As to `CN1N=C(C(=O)O)CCC1=O`, the fold change was 2.58 (active).

Consider `CC(=O)OC[C@H]1O[C@@H](n2ncc(=O)[nH]c2=O)[C@H](OC(C)=O)[C@@H]1OC(C)=O`, for which the fold change is -1.81 (inactive).

`CCc1nnc(NC(=O)CN(C)CCC#N)s1`: the fold change is -1.46 (inactive).

For `Oc1c(Br)cc(Br)cc1C=Nc1ccc(Cl)c(Cl)c1`, the fold change entry is “inactive”.

With `O=C(Cn1c(C(F)(F)F)nc2ccccc21)NC1CCCCC1`, the fold change is -1.95 (inactive).

As to `O=C(O)/C=C/c1ccc(F)c(Br)c1`, the fold change was -1.15 (inactive).

In the case of `CCOC(=O)/C(C#N)=C/Nc1ccsn1`, the fold change was 2.1 (inactive).

In the case of `O=C1CCC(=O)N1CCCCCCN1C(=O)CCC1=O`, the fold change is -1.37 (inactive).

Regarding `O=S(=O)(NCc1ccc2c(c1)OCO2)c1ccc2ccccc2c1`, the fold change is -1.07 (inactive).

For `CN(Cc1cccs1)C(=S)SCCO`, the fold change was 1.27 (inactive).

As for `Brc1csc(-c2cc(Br)cs2)c1`, the fold change is -1.44 (inactive).

In the case of `Cc1sc2c(c1C)C(=O)NC(/C=C/c1ccc3c(c1)OCO3)N2` (configuration not stated), the fold change was -1.11 (inactive).

Consider `N#Cc1c(N)nc2c(c1-c1cccnc1)CCCCC2`, for which the fold change is -6.99 (inactive).

Turning to `Cn1cccc1/C=C1/C(=O)ON=C1c1ccccc1`, the fold change is -2.3 (inactive).

As for `NC(=O)c1c(NC(=O)C2COc3ccccc3O2)sc2c1CCCC2` (configuration not stated), the fold change was -1.9 (inactive).

Regarding `COc1ccc(C2C3=C(Nc4ncnn42)c2ccccc2CC3)cc1OC` (configuration not stated), the fold change entry was “inactive”.

Take `C=C(C)n1c(=O)[nH]c2ccccc21`: the fold change is 1.29 (inactive).

As to `Cn1c2c(c(=O)[nH]c1=O)C(c1ccccc1)C1=C(N2)c2ccccc2C1=O` (configuration not stated), the fold change is -6.31 (inactive).

For `CCCCCCCN=C(C)c1c(C(F)(F)F)[nH]n(-c2nc3ccccc3s2)c1=O`, the fold change result was “active”.

Regarding `COc1nc(-c2ccccc2)cc(-c2ccccc2)c1C#N`, the fold change is 1.46 (inactive).

Turning to `O=[N+]([O-])c1ccc(N2CCN(S(=O)(=O)c3cc(Cl)ccc3Cl)CC2)cc1`, the fold change is 5.36 (active).

For the molecule `CC1(C)CC(NC(=O)C(=O)NC2CC(C)(C)NC(C)(C)C2)CC(C)(C)N1`, the fold change is 4.26 (active).

As for `CC(CC(=O)O)n1ccnc1` (configuration not stated), the fold change is 1.78 (inactive).

Consider `O=C(Nc1ccccc1)Nc1snnc1C(=O)O`, for which the fold change was 4.77 (active).

On to `COc1cc2c(cc1N)OCO2`, for which the fold change is -1.08 (inactive).

In the case of `O=[N+]([O-])c1ccc(S(=O)(=O)Nc2nc3ccccc3s2)cc1`, the fold change was 1.84 (inactive).

As to `O=S(=O)(Nc1cccc(F)c1)c1ccc(F)cc1`, the fold change was -1.33 (inactive).

For `COCCNS(=O)(=O)c1cc(Cl)ccc1Cl`, the fold change was 2.95 (active).

Turning to `Cc1cc(-c2ccco2)c(C#N)c(SCC(=O)C(F)(F)F)n1`, the fold change is 1.03 (inactive).

With `COc1cc(C2C(C#N)=C(N)Nc3oc(C)nc32)cc(OC)c1OC` (configuration not stated), the fold change is 2.2 (inactive).

With `O=C(O)C1=NN(c2ccc(S(=O)(=O)O)cc2)C(=O)C1`, the fold change is 1.74 (inactive).

`Cc1[nH]nc2c1C1(CCSCC1)C(C#N)=C(N)O2`: the fold change was -1.42 (inactive).

Regarding `CCc1cc(C=C(Cl)Cl)oc(=O)c1C`, the fold change was -1.84 (inactive).

Turning to `CC1Oc2ccc(S(=O)(=O)NCC3CCCO3)cc2NC1=O` (configuration not stated), the fold change was -1.21 (inactive).
